# Test results reported in PubChem BioAssay (NCI).
# Compounds without any hit were thinned out: in the full panel of roughly 83,000, 20% have a hit.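 96-well plates, one dose, 48 hours. Percent growth reported; active if below 10.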 Unmarked numbers belong to inactive results. The source made the active and inactive calls.
# Experiments:
# Assay in all cases: NCI-60 one-dose screen, 48 h (100 = growth as untreated, 0 = no growth, -100 = all killed)
# Details in all cases: 10 µM unless noted
# DU-145 prostate = test system: DU-145 prostate
# K-562 leukemia = test system: K-562 leukemia
# MALME-3M melanoma = test system: MALME-3M melanoma
# MDA-MB-231 breast = test system: MDA-MB-231 breast
# RXF 393 renal = test system: RXF 393 renal
# SF-268 CNS = test system: SF-268 CNS
# SF-295 CNS = test system: SF-295 CNS
# SF-539 CNS = test system: SF-539 CNS
# UACC-257 melanoma = test system: UACC-257 melanoma
# M14 melanoma = test system: M14 melanoma
# HCT-15 colon = test system: HCT-15 colon
# HT29 colon = test system: HT29 colon
# SNB-75 CNS = test system: SNB-75 CNS
# SNB-19 CNS = test system: SNB-19 CNS
# U251 CNS = test system: U251 CNS
# PC-3 prostate = test system: PC-3 prostate
# SK-MEL-5 melanoma = test system: SK-MEL-5 melanoma
# UACC-62 melanoma = test system: UACC-62 melanoma
# LOX IMVI melanoma = test system: LOX IMVI melanoma
# SK-MEL-28 melanoma = test system: SK-MEL-28 melanoma
Compound,growth (DU-145 prostate),growth (K-562 leukemia),growth (MALME-3M melanoma),growth (MDA-MB-231 breast),growth (RXF 393 renal),growth (SF-268 CNS),growth (SF-295 CNS),growth (SF-539 CNS),growth (UACC-257 melanoma),growth (M14 melanoma),growth (HCT-15 colon) [%],growth (HT29 colon),growth (SNB-75 CNS),growth (SNB-19 CNS) [%],growth (U251 CNS),growth (PC-3 prostate) [%],growth (SK-MEL-5 melanoma),growth (UACC-62 melanoma),growth (LOX IMVI melanoma),growth (SK-MEL-28 melanoma)
COc1cc(C2CC(=O)Nc3c2c(C)nn3-c2nc3ccccc3[nH]2)c(OC)c(OC)c1OC (stereo not given),53.8%,20.5%,55.1%,72.3%,61.5%,50.9%,19.8%,63.7%,60.6%,17%,33,80.7%,1.94% (active),62.9,42%,51.9,46.7%,40.7%,67.7%,72.3%
S=C(Cc1ccc2c(c1)CCCC2)N1CCOCC1,104%,107%,85.6%,103%,115%,101%,104%,99.6%,91.5%,99.5%,101,87.9%,95.1%,102,95.6%,97.8,102%,95.9%,93.2%,102%
Cc1c2c(c(C)c3c1oc1cc(O)ccc13)C(=O)N(CCN1CCCCC1)C2=O,68.4%,3.97% (active),100%,83%,87.1%,73.4%,102%,91.6%,110%,91.7%,95.4,61.3%,87.3%,88.9,86.4%,83.8,96%,99.2%,95.4%,106%
C[C@@]1(CCC#N)[C@H]2CC[C@@H]3[C@H]4[C@H](C(=O)/C=C/c5cccnc5)CC[C@]4(C#N)CC[C@@]3(C)[C@]2(C)CC[C@H]1C(=O)/C=C/c1cccnc1,81.5%,23.2%,109%,93.4%,69.7%,61.7%,100%,83.7%,67.5%,74.7%,31.5,24.1%,72.7%,86.9,64.1%,65,77.3%,52.4%,17.5%,97.3%
COc1cccc(-c2nc3sccn3c2/C=C/C(=O)c2ccc(C(F)(F)F)cc2)c1,88.4%,51.8%,104%,89.6%,67.7%,89.2%,106%,96.6%,73.9%,85.4%,69.1,75.3%,81.7%,79.7,83.2%,63.2,71.5%,66.1%,88.3%,83.6%
COc1ccc(N=Nc2ccc(O)c(=O)cc2)cc1,19.3%,2.95% (active),9.91% (active),17.5%,29.7%,22.3%,10.2%,-5.77% (active),7.51% (active),13%,16.4,33.1%,8.47% (active),15.1,12.8%,36.6,-23.3% (active),-54% (active),-38.8% (active),5.78% (active)
COc1ccc(NC(=O)CSc2nc(C)c(C(C)=O)n2-c2ccc(Cl)cc2)cc1,116%,109%,96%,59.7%,94.5%,102%,93.3%,96.2%,101%,97%,78.4,84.2%,84.7%,90.9,105%,96.3,93.7%,70.2%,91%,91.7%
Cc1ccc(C(=NN=C(N)N)c2ccc(C)cc2)cc1,-16.6% (active),5.03% (active),40.4%,-11.3% (active),-16.1% (active),16.7%,0.547% (active),-2.53% (active),25.9%,-74.7% (active),11.6,0.831% (active),-1.11% (active),30.4,6.36% (active),16.3,-68.6% (active),31.6%,-28.3% (active),21.4%
Cc1ccc(S(=O)(=O)n2cc(CNc3ccc(N4CCOCC4=O)cc3)c3ccccc32)cc1,67.6%,82.4%,62.9%,87.8%,-8.02% (active),89.4%,88.7%,96.8%,86.6%,93.3%,74.7,89.1%,73.4%,97.7,95.1%,89.6,93%,78.2%,87.2%,101%
CC(C)C(=O)Nc1n[nH]c2cc(-c3cccc(NS(=O)(=O)C4CC4)c3)ccc12,85.9%,23.2%,66.1%,58.4%,88.9%,76.1%,56.3%,77.8%,66.8%,55.7%,84.3,76.2%,54.3%,89.7,79.5%,64,24.5%,54.4%,64.6%,78.4%
Cc1c(C(=O)N[C@@H](Cc2ccccc2)C(=O)C(=O)NCCc2ccccc2)[nH]c2ccccc2c1=O,101%,91.7%,103%,97.7%,112%,98.6%,103%,102%,101%,110%,102,105%,88.7%,98,99.6%,93.8,97.8%,92.1%,97.8%,105%
N#Cc1c(N)nc2c(C#N)c(NC(=O)c3ccccc3)nn2c1-c1ccccc1,102%,73.1%,102%,84.3%,83.5%,86.2%,90%,94.2%,105%,87.3%,81.2,99%,83%,89.6,106%,75.7,78.4%,91.2%,86.3%,103%
COCCc1ccc(OCC(O)CNC(C)C)cc1 (stereo not given),109%,101%,97.5%,101%,128%,104%,101%,106%,96.3%,92.4%,102,98.9%,90.4%,105,98.2%,96.6,108%,113%,96.6%,98.9%
O=C(COc1ccc(/C=C2\Oc3ccccc3C2=O)cc1)Nc1nc2c(s1)CCCC2,-79.7% (active),20.9%,22.6%,22.2%,-5.41% (active),-9.96% (active),101%,-95.7% (active),104%,98.3%,89.7,30.2%,-76.6% (active),83,-44.4% (active),12.3,103%,75.6%,-57.3% (active),117%
COc1ccc(-c2c(N)n[nH]c2-c2ccc(Cl)cc2O)cc1OC,101%,75.5%,105%,106%,98.2%,102%,99.2%,100%,93%,93.2%,88.5,111%,91.3%,97.7,95.6%,86.3,93.7%,76.3%,89.5%,106%
N#Cc1c2c(nn(-c3ccccc3)c1=O)C(O)=C([N+](=O)[O-])C(c1ccccc1)C2 (stereo not given),26.2%,41%,86.1%,71.1%,49.7%,88%,98.9%,83%,87.7%,86.1%,54.7,94.1%,90.6%,84.2,57.7%,80.5,92.9%,84.6%,17.9%,96.4%
